Source: PubChem (National Center for Advancing Translational Sciences (NCATS))
Only a selection was taken, and hits are over-represented in it overall.
Pf Dd2 inh = blocks in vitro growth of P. falciparum Dd2. P. falciparum Dd2 growth, SYBR Green, 72 h. Potency, µM (series often up to 28.9 µM), most hits filed as inhibitors. 4.3% of 120,000 active. AID 1347417; active = well fitted inhibition curve with a large enough effect; also: nearly all actives have a fitted effect of over 65% in size
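Readout: SYBR Green fluorescence, 485 nm excitation, 535 nm emission, after ~16 h lysis at 37C. Before that, Dd2-infected red cells (2.5% hematocrit) grew 72 h with compound, 29 uM top final concentration.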
Each line names hits and unclear results; the compound was inactive in the other large screens.

COc1ccc(CN2C(=O)CO[C@H]3CN(CC4CC4)C[C@H]32)cc1	none
CCCNC(=O)N1CCC(c2nc(CCOCC3CCOCC3)no2)C1 (stereo unspecified)	none
COc1ccc(C(=O)N[C@@H]2CCC[C@@H]2C(=O)N(C)C)cc1	none
COc1ccc(Cn2c(C3CCN(C(=O)c4cc(F)ccc4F)CC3)n[nH]c2=O)cc1	none
CCCN1CCCC2(Cc3ccccc3CN(C(=O)Cc3ccccc3)C2)C1 (stereo unspecified)	Pf Dd2 inh 6.31µM
O=C(c1cn2cc(-c3ccccc3Cl)n(CC3CC3)c(=O)c2n1)N1CC[C@@H](O)C1	none
O=C1NC2(CCN(CC3CCCC3)CC2)COc2ccccc21	none
COc1ccc(CNC(=O)c2nnn3cc(C)[nH]c(=O)c23)cc1	none
CC1=C[C@@H](CNC(=O)c2cnccn2)[C@H](C(C)C)C[C@H]1Cc1nc2ccc(C)cc2[nH]1	none
C1=C(c2cc(-c3ccncc3)cn3cncc23)CCOC1	none
COC1CCC12CCN(C(=O)c1ccc(C#N)cc1)CC2 (stereo unspecified)	none
COc1ccc(CNC(=O)C(=O)NCC(c2ccco2)S(=O)(=O)c2ccc(C)cc2)cc1 (stereo unspecified)	none
CNC(=O)c1ccc2c(c1)N(Cc1ccccc1Cl)C(=O)c1ccccc1S2	none
O=C1NCN(Cc2ccc(Cl)cc2)C12CCN(Cc1cccc(C(F)(F)F)c1)CC2	none
N#Cc1ccc(CN2CCCC(c3nc(-c4cccnc4)no3)CCNC(=O)CC2)cc1 (stereo unspecified)	Pf Dd2 inh 4µM
CCC(=O)N1Cc2ccccc2CC2(CCN(CCc3ccc(C)cc3)CC2)C1	Pf Dd2 inh 8.91µM
COc1ccc(C2Cn3cnc(-c4nc(-c5ccc(SC)cc5)no4)c3CO2)cc1 (stereo unspecified)	none
CN(C)C[C@@H]1CN(C)C[C@H]1NC(=O)c1ccc(Cn2ccnc2)o1	none
O=C(C1CCN(C(=O)N2CC3CC(C2)[C@H]2CCCC(=O)N2C3)CC1)N1CC=C(c2ccccc2)CC1 (stereo partly specified)	none
Cc1ccc(NC(=O)CN2C(=O)NC3(CCC(C)CC3)C2=O)cc1Cl (stereo unspecified)	none
COc1ccc(S(=O)(=O)N2CC(F)(F)C[C@H]2c2nc(C)no2)cc1	none
Cc1cccc(NC(=O)Cn2c(N3CCCCC3)nc(C)c(C)c2=O)c1	none
CCOc1ccccc1NC(=O)c1c(NC(=O)c2ccccc2C)sc2c1CCC(C)C2 (stereo unspecified)	none
CCOc1cccc(-c2noc(-c3ncn4c3COC(c3ccc(F)cc3)C4)n2)c1 (stereo unspecified)	none
CCOc1ccccc1CN1CCCCCCNC(=O)CC1	none
COc1ccc(-c2nc(C3CC3)nc3c2CCN(CC2CC2)CC3)cc1	none
CNC(=O)c1cn2c(n1)CN([S+](=O)([O-])c1c(C)noc1C)CC2	none
O=C(c1cscn1)N1CC[C@@H]2[C@@H](CCC(=O)N2CCc2ccccn2)C1	none
CS(=O)(=O)N1CCC(OC2CCN(C(=O)Nc3c(F)cccc3F)CC2)CC1	none
COc1cccc(NC(=O)C2CCCN(S(=O)(=O)c3c(C)nn(C)c3C)C2)c1 (stereo unspecified)	none
CCN1CCN(C(=O)c2ccc(-c3nnc4ccc(NC(=O)C5CC5)cn34)cc2)CC1	Pf Dd2 inh 0.447µM
O=C(Nc1ccc2nnc(-c3ccc(C(=O)N4CCSCC4)cc3)n2c1)C1CCC1	Pf Dd2 inh 2.24µM
CCC(=O)C1=C(c2cccc([N+](=O)[O-])c2)N(C(=O)CC)n2c(nnc2C2CCCCC2)S1	Pf Dd2 inh 1.4µM
Cc1ccc(C)c(N2CCN(S(=O)(=O)c3ccc4c(c3)CCCN4C(=O)C3CCC3)CC2)c1	none
O=C1CC2CCN(C(=O)Cc3ccccc3)CC2CCN1 (stereo unspecified)	none
Cc1ccc(/C=C/c2onc(C)c2S(=O)(=O)N2CCC(C(=O)N3CCN(c4cc(C)ccc4C)CC3)CC2)cc1	Pf Dd2 inh 8.9µM
Cc1noc([C@@H]2CN(C(=O)c3occc3C)C[C@H]2COCC2CC2)n1	none
O=C1N(c2ccccc2)c2ccccc2C12CCN(Cc1ccccc1)C2 (stereo unspecified)	Pf Dd2 inh 11µM
CCCCCNC(=O)Cc1csc2nc(C)c(-c3cc(C)n(-c4cccc(C)c4)n3)c(=O)n12	none
O=C(NCc1ccc(F)cc1)c1nc(-c2ccc(Cl)nc2)c2cnccn12	Pf Dd2 inh 7.9µM
O=C(O)CC1(CC(=O)N[C@H]2CO[C@H]3[C@@H]2OC[C@H]3O)CCCC1	none
CC(C)[C@]1(O)CN(C(=O)Cn2[nH]c3ccccc3c2=O)C[C@H]1C	none
C=CCNc1nc(C)nc2c1CCN(C(=O)CNS(C)(=O)=O)CC2	none
CCOc1ccc(NC(=O)c2c(NC(=O)c3cccs3)sc3c2CCC(C(C)(C)C)C3)cc1 (stereo unspecified)	none
O=C(C1CCC(=O)N(C2CCCCCC2)C1)N1Cc2ccccc2C1 (stereo unspecified)	none
CC(C)Cc1cc(C(=O)N[C@H](C2CCNCC2)C2CC(O)C2)nc(N)n1 (stereo partly specified)	none
O=C(NCCc1ccccc1)N1CCC(c2noc(-c3cccnc3)n2)C1 (stereo unspecified)	none
Cc1cccc(OCC(=O)N2CCC3(CC2)NC(=O)N(Cc2ccccc2)C3=O)c1	none
COCc1nnc2n1CCC(NC(=O)COc1ccc(F)cc1)CC2 (stereo unspecified)	none
COc1cccc(-c2nc(-c3nnn4c3COC(c3ccc(C)cc3)C4)no2)c1OC (stereo unspecified)	none
CC(=O)NCC1CCCN(C(=O)c2cc(Cn3ccc4ccccc43)[nH]n2)C1 (stereo unspecified)	none
CN1CC(=O)N(c2ccccc2F)Cc2c(NCCc3ccc(Cl)cc3)ncnc21	none
CCOc1ccc(NC(=O)c2c(NC(=O)c3cccc(C)c3)sc3c2CCC3)cc1	none
CCc1nc(-c2c3n(c(=O)n(Cc4ccc(OC)cc4)c2=O)CCCCC3)no1	none
O=C(CN1C(=O)CC(c2ccccc2)=Nc2ccccc21)Nc1ccc(Br)cc1	Pf Dd2 inh 10µM
COc1ccc(CCc2nc3nccc(-c4ccccc4)n3n2)cc1OC	none
Cc1cc(-c2nc(CC(C)C)nn2-c2ccccn2)cc(S(N)(=O)=O)c1C	none
COc1ncccc1CN1CCC2(CC1)OC(=O)N(Cc1ccccc1C#N)C2(C)c1ccccc1 (stereo unspecified)	Pf Dd2 inh 4.5µM
CC(C)[C@@H]1CN(C(=O)c2ccc(F)cc2F)C[C@H]1NS(=O)(=O)N(C)C	none
CCn1ccc2cc(S(=O)(=O)N3CCC(C(=O)NCCc4ccccc4)CC3)ccc21	none
CCc1ccc2oc(-c3cccc(NC(=O)c4ccc(-c5cccc([N+](=O)[O-])c5)o4)c3)nc2c1	Pf Dd2 inh 2µM
CCOc1ccc(C(=O)Nc2ccc3c(c2)OCCO3)cc1Br	none
O=C(NCc1cccnc1)c1nc(-c2ccc(Cl)nc2)c2ccccn12	none
CCCC1c2nccn2CCCN1C(=O)Cn1c(=O)oc2ccccc21 (stereo unspecified)	none
CCN(C(=O)CSc1nc(-c2ccccc2)no1)c1ccccc1	Pf Dd2 inh 3.16µM
COc1ccccc1NC(=O)CSc1nc(-c2ccc(C(C)(C)C)cc2)c(C#N)c(=O)[nH]1	Pf Dd2 inh 10µM
CN1[C@@H](CCC(=O)N2CCCC2)CNC(=O)[C@@H]2[C@H]1CCN2Cc1ccc(C(F)(F)F)cc1	none
O=C(c1cnccn1)N1CCC(N2C(=O)C(OCC3CC3)C23CCCCC3)CC1 (stereo unspecified)	none
